The full list was thinned out, with hits kept by preference.
KDM5B inhibitor = KDM5B demethylase inhibition; Q9UGL1; KDM5B demethylase, FDH-coupled NADH fluorescence (FDH is formaldehyde dehydrogenase); Potency, µM (series often up to 57.7 µM), usual class: inhibitors; actives 2.6% (n = 220,000); AID 1347165; active = well fitted inhibition curve with a large enough effect; also: 0% is about no effect; nearly all actives have a fitted effect of over 70% in size
Target sequence (Q9UGL1 whole entry, looked up): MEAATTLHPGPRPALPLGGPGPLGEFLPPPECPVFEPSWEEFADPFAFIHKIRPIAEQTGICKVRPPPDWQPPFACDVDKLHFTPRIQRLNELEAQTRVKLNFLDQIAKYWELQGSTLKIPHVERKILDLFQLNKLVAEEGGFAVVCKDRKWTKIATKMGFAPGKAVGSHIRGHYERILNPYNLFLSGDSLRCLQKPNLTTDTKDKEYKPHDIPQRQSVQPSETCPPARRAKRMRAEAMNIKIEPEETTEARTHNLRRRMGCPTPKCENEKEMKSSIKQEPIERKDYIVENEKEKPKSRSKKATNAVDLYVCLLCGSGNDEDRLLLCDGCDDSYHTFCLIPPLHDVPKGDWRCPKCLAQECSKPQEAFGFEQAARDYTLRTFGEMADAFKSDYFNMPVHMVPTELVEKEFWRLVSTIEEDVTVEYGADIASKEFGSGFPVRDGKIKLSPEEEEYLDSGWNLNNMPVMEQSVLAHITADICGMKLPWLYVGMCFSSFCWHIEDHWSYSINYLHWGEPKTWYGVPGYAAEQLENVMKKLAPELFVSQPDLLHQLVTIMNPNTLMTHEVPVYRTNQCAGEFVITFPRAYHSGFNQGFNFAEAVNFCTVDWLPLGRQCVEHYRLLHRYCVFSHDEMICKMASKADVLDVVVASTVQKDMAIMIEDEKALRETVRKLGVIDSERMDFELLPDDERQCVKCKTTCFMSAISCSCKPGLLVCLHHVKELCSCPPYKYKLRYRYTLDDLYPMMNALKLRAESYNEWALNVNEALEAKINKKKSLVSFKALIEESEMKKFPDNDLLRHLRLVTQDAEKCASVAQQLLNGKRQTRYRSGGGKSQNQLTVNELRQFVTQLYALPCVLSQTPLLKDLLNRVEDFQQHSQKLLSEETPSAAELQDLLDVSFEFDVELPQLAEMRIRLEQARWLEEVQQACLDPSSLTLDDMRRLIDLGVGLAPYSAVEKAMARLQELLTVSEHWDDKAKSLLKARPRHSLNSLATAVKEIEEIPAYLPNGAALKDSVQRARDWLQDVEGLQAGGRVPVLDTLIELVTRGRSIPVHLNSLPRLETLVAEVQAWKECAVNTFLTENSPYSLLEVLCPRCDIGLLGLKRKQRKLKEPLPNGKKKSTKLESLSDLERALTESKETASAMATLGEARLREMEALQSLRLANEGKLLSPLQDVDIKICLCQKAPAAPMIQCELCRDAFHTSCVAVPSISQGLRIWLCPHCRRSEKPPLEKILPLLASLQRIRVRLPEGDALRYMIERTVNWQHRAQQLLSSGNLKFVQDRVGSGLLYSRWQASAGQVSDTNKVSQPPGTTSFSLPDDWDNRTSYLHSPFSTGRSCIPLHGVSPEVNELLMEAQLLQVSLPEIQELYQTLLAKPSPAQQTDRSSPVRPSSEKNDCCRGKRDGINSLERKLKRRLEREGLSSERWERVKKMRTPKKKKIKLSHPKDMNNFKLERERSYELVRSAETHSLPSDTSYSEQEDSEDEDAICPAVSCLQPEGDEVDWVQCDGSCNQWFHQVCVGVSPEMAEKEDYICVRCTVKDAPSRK
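Inhibition is measured as reduced NADH fluorescence generation from FDH coupling to formaldehyde release. Truncated KDM5BΔAP at 200 nM final acts on H3K4me3 peptide (12.5 µM in substrate mix) in pH 7.5 HEPES buffer with Tween-20, 30 min, room temperature.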
Active calls of the source: *; i = inactive. Potency is read from the fitted curve at half-maximal effect.

SMILES	KDM5B inhibitor
O=C(COc1cc(O)c2c(=O)cc(-c3ccccc3)oc2c1)NCCCO	i
O=C(Cc1ccccc1F)NCc1cccnc1N1CCCCC1	i
COC(=O)C1=C(C)NC(=O)C1(NC(=O)c1ccco1)C(F)(F)F (centres undefined)	i
Cc1ccsc1-c1[nH]nc2ncc(-c3ccc(CO)cc3)nc12	i
CC(=O)N1C[C@@H]2CCCN3CCC[C@@H]([C@H]23)[C@H]1CCCC(=O)N1CCN(c2ccccc2)CC1	i
COc1ccc(N2C(=O)CCS2(=O)=O)cc1S(=O)(=O)N1CCCCC1	i
COc1ccc(C2(C(=O)N3CCC(F)CC3)CCOCC2)cc1	i
COc1cc(OC)c2c(C)c(CC(=O)Nc3cccc(C(C)=O)c3)c(=O)oc2c1	i
O=C(CCc1ccccc1Cl)N1CCn2nc(Cc3ccccc3)cc2C1	i
O=[N+]([O-])c1ccccc1/C=N/OCc1ccc(Br)cc1	i
Cc1ccc(CNC(=O)c2sc3ncnc(N(C)C4CCCCC4)c3c2C)cc1	i
CN(c1cc(=O)c2ccnc(-c3cncnc3)c2o1)C1CCOCC1	i
O=C(CN1C(=O)CSc2ccccc21)NOCc1ccccc1	i
O=C(O)CCC(=O)N1CCN(C2CCNCC2)C(=O)C1	i
COc1ccc(C(=O)N2CCOC(Cc3cccc(C(F)(F)F)c3)C2)o1 (centres undefined)	i
COc1ccccc1Nc1nc2ccccc2nc1NS(=O)(=O)c1ccc(C)c(C)c1	i
O=C(Cn1nc(-c2ccccc2F)ccc1=O)NCc1cccnc1	i
Cn1c(=O)c2c(ncn2CC(=O)Nc2ccccc2Cl)n(C)c1=O	i
Cc1c(C(=O)NCc2ccc(Cl)cc2)sc2nc3n(c(=O)c12)CCCC3	i
Cc1ccccc1C(=O)N1CCN(c2oc(C3CC3)nc2C#N)CC1	i
COCc1ccc2c(c1)c(OC(C)(C)C(=O)NCC1CCOCC1)nn2CCC(C)C	35.5µM*
CC(C)c1noc(-c2ccn3c(CNC(=O)Cc4ccccc4Cl)nnc3c2)n1	15.8µM*
CC(C)Cn1c(N2CCN(Cc3c(Cl)cccc3Cl)CC2)nc2c1c(=O)[nH]c(=O)n2C	i
Cc1cc(C(=O)CSc2nnc(C(C)Oc3ccc(F)cc3)o2)c(C)n1CC(F)(F)F (centres undefined)	i
CC(C)(C)c1ccc(NC(=O)c2ccc(C(F)(F)F)nc2)cc1	i
SMILES	KDM5B inhibitor
CCC1CCc2c(sc(NC(=O)C3CC3)c2C#N)C1 (centres undefined)	i
N#C/C(=C/c1ccc(OC(F)F)cc1)c1ccccn1	i
O=C1CCCCC(CNC(=O)c2ccccc2F)N1 (centres undefined)	i
C[C@H](O)c1onc(-c2ccc(F)cc2)c1C(=O)N1CCCC1	i
CCN(Cc1ccccc1)C(=O)CSc1nc2cn(CC)nc2c(=O)n1Cc1ccc(C)cc1	i
CS(=O)(=O)N(Cc1csc(-c2cccs2)n1)C1CCN(C(=O)c2ccccc2Cl)CC1	i
CCC1c2ccsc2CCN1C(=O)/C=C/c1ccccc1C (centres undefined)	i
CCN(CC)C(=O)COc1nc(-c2ccco2)c2c(c1C#N)CCC2	i
Cc1cc(NC(=O)CSc2nnnn2-c2cc(Cl)ccc2C)no1	i
CC1=C/C(=N/NC(=S)NC2CCCCC2)CC(C)(C)C1	i
Cc1ccccc1-n1nc(-c2c(C)nc3scc(CC(=O)NCC(C)C)n3c2=O)cc1C	28.2µM*
COc1ccc(-c2cn3c(n2)N(C(=O)Cc2ccccc2)CCC3)cc1	i
Cn1nc(-c2nc(C3CCOC3)no2)cc1-c1ccccc1 (centres undefined)	i
COCC1CN(Cc2ccc(Br)s2)CC12CCNCC2 (centres undefined)	10µM*
CN1[C@@H](CCC(=O)N2CCN(c3ccccc3)CC2)CNC(=O)[C@@H]2[C@H]1CCN2CC(C)(C)C	i
O=[N+]([O-])c1cccc(N/N=C/c2ccc3ncccc3c2)c1	i
Cc1noc([C@@H]2CN(C(=O)c3ccc4cc[nH]c4c3)C[C@H]2CO)n1	25.1µM*
COc1ccccc1N1CCN(CC(=O)Nc2ncc3c(n2)CC(C)CC3=O)CC1 (centres undefined)	i
Cc1noc(-c2ccccc2Cl)c1C(=O)NCCc1cccs1	i
COc1ccc(-c2nn(-c3ccccc3)cc2CN2CCC(CO)CC2)c(F)c1	i
Cc1c(NC(=O)CN(c2ccc(Cl)cc2)S(C)(=O)=O)c(=O)n(-c2ccccc2)n1C	i
O=C(C1CCCCC1)N1Cc2[nH]cnc2C[C@H]1c1nc(-c2ccc3ccccc3c2)no1	31.6µM*
CNC(=O)c1cccc(-c2cnc3[nH]cc(CC(=O)NC4CCC4)c3c2)c1	i
O=C(c1cccc(O)c1)N1CC=C(c2cnc3cnc(-c4ccccc4)cn23)CC1	28.2µM*
O=C(O)Cn1cc(C(C(=O)O)N2CCN(Cc3ccccc3)CC2)c2ccccc21 (centres undefined)	i
Cc1ccc(C2CC(=O)c3cn4nc(C(F)(F)F)nc4nc3C2)cc1 (centres undefined)	i

Assay outcomes as filed in PubChem BioAssay.
